FLuc inh: inhibitors of firefly (Photinus pyralis) luciferase. P08659. purified P. pyralis luciferase, luminescence, biochemical. Potency, µM (series often up to 115 µM), hits mostly inhibitors. 76,000 tested, 2.5% active. AID 1347043; note: nearly all actives have a fitted effect of over 65% in size
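Purified 10nM P. pyralis luciferase with 10uM D-luciferin and 10uM ATP in 50mM Tris acetate pH 7.5, 10mM Mg acetate, 0.01% Tween-20, 0.05% BSA. qHTS titration; luminescence read by CCD imager.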
HEK cytotox: HEK 293 cell cytotoxicity | HEK 293 viability, ATP luminescence (CellTiter-Glo), 48-72 h | Potency, µM (highest dose often 115 µM), hits mostly inhibitors | 94,000 tested, 6.6% active | AID 1345083; note: nearly all actives have a fitted effect of over 60% in size
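Cytotoxicity was scored by loss of ATP-coupled luminescence (CellTiter-Glo) in HEK 293 cells. Compound treatment ran 48 or 72 hr at 37 degree Celsius, 5% CO2, 95% humidity.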
3T3 cytotox: NIH 3T3 cell cytotoxicity | NIH 3T3 viability, CellTiter-Glo ATP luminescence, 48-72 h | Potency, µM (top dose mostly 96.7 µM), most hits filed as inhibitors | 94,000 tested, 4.3% active | AID 1345082; note: nearly all actives have a fitted effect of over 55% in size
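Luminescent ATP readout (CellTiter-Glo, 10 min RT) after 48 or 72 hr compound exposure of NIH 3T3 cells seeded at 400 cells/well in 1536-well format; quantitative HTS.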
hNpr1 antagonist: human Npr1 receptor antagonism. Potency, µM (series often up to 46.3 µM), actives largely listed as inhibitors. P16066. HEK293 hNpr1 GloSensor cGMP, ANP-stimulated luminescence. 76,000 tested, 1.6% active; calls by dose curve; note: nearly all actives have a fitted effect of over 60% in size
Target sequence (P16066 whole entry, looked up): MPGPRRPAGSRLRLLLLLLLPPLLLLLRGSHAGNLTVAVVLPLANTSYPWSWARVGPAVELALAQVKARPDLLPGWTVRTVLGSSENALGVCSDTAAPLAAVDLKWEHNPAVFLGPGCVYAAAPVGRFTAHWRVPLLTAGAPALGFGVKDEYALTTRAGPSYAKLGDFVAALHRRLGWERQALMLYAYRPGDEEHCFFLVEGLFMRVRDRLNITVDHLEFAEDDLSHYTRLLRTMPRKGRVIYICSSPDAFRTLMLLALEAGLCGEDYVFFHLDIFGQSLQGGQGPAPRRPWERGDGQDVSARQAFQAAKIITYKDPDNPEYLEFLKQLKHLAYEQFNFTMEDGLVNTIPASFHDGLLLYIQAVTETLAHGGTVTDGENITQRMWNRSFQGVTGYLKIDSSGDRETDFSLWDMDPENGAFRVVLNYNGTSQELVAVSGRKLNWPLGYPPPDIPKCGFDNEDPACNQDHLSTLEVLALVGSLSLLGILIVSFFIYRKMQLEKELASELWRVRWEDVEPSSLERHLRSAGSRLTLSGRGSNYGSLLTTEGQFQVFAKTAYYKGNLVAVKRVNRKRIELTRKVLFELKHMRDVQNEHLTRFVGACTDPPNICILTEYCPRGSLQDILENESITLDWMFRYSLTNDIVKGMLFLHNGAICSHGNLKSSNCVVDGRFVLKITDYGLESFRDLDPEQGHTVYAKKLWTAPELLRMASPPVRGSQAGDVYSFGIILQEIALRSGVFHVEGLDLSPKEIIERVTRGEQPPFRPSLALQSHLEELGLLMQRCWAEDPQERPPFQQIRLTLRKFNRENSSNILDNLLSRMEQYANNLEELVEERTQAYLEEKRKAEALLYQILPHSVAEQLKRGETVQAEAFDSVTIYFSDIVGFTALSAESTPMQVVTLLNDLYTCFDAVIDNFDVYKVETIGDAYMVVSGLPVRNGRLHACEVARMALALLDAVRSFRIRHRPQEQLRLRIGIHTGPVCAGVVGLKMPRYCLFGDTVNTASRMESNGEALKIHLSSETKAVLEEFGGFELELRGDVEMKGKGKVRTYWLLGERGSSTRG
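Compound pre-incubated 30 min at room temperature on GloSensor-loaded HEK293 cells stably carrying hNpr1 and the pGS-40F cGMP biosensor. Stimulation uses hNppA at 0.1 nM final; luminescence is taken at baseline and 20 min post-agonist.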
Npr1 antag conf: hNpr1 antagonism, confirmation assay | 1,400 tested, 76% active | shares compounds with hNpr1 antagonist | Potency, µM (highest dose often 57.6 µM), usual class: inhibitors | HEK293 hNpr1 cGMP GloSensor luminescence, ANP-stimulated; calls by dose curve; note: nearly all actives have a fitted effect of over 70% in size
NPR2 antag: antagonizes human Npr2, subtype selectivity check; AID 1347046; Potency, µM (top dose mostly 57.6 µM), hits mostly inhibitors; shares compounds with hNpr1 antagonist; 1,400 tested, 67% active; HEK293 hNpr2 GloSensor cGMP luminescence, CNP-stimulated; calls by dose curve; note: nearly all actives have a fitted effect of over 70% in size
FLuc counter: FLuc enzyme inhibition, Npr1 counter-screen. shares compounds with hNpr1 antagonist. purified FLuc enzyme, luminescence, Km substrate. Potency, µM (highest dose often 57.6 µM), usual class: inhibitors. 1,400 tested, 0.7% active. AID 1347047
GloSensor cGMP: reduces cGMP signal in GloSensor control cells. shares compounds with hNpr1 antagonist. HEK293 GloSensor cGMP, SNP-stimulated, luminescence. Potency, µM (series often up to 57.6 µM), usual class: inhibitors. 1,400 tested, 69% active. AID 1347051; calls by dose curve; note: nearly all actives have a fitted effect of over 70% in size
A number is an active result; - = inactive; ? = inconclusive; . = no result shown. Hits are enriched below; roughly 11% of the tested compounds scored in any of these assays. Unless noted, calls come from the whole dose curve; as a rule, active = well fitted curve in the direction sought with a large enough effect; inconclusive = small, poorly fitted or top-dose-only effect, or another doubt; inactive = no such curve, though single readings can be large; an effect the other way counts as inactive or inconclusive.

SMILES	FLuc inh	HEK cytotox	3T3 cytotox	hNpr1 antagonist	Npr1 antag conf	NPR2 antag	FLuc counter	GloSensor cGMP
COc1cccc(N2CCN(C(=O)c3cc4n(n3)CC(c3ccc(Cl)cc3)OC4)CC2)c1 (centres undefined)	-	?	?	15.8µM	27.3µM	?	-	?
O=c1ccc(N2CCC(NS(=O)(=O)c3ccccc3Cl)CC2)nn1CC1CC1	-	-	?	13µM	27µM	22µM	-	24µM
O=C1NN=C(c2cccnc2)C12CCN([S+](=O)([O-])c1cccc(C(F)(F)F)c1)CC2	-	?	?	?	22µM	22µM	-	24µM
Cc1nsc(NC(=O)NC23CC4CC(C2)CC(C(C)C)(C4)C3)n1	-	32µM	?	13µM	31µM	27µM	-	?
CN(CCc1noc(C2CN(Cc3ccncc3F)C2)n1)C(=O)C1CC1	.	-	-	.	.	.	.	.
COc1cccc(C(=O)N2CCC(C(=O)N3CCC(N4Cc5ccccc5C4=O)CC3)CC2)c1	.	?	-	.	.	.	.	.
O=C(NCc1ccccc1)c1csc(N2CCN(c3ccc(Cl)cc3)CC2)n1	-	?	-	11µM	22µM	22µM	-	22µM
COCCNC(=O)C1CCN(c2nccc(Nc3ccccc3F)n2)CC1	.	-	?	.	.	.	.	.
COc1ccc(CC(=O)N2C[C@H](C(N)=O)[C@H]3c4ccccc4N(CC(=O)N(C)C)C(=O)[C@]32C)cc1	.	-	?	.	.	.	.	.
Cc1cc(C(=O)NC(C)c2cnc(N3CCCCCCC3)nc2C)n[nH]1 (centres undefined)	-	?	?	10µM	21.7µM	24.3µM	-	21.7µM
CNC(=O)N1CCc2c(sc3ncnc(N(C)C)c23)C1	-	-	?	-	.	.	.	.
CCOc1cc2c(cn1)NCCN(Cc1ccncc1Cl)C2	-	?	?	35µM	31µM	?	-	40µM
CCCN1C(=O)Cc2ccccc2C1C(=O)NCc1ccc(F)cc1Cl (centres undefined)	-	?	-	-	.	.	.	.
Cn1cc(CC(=O)N2CCCc3ncc(C(=O)N4CCC(c5ccccc5)CC4)cc32)c2ccccc21	-	40µM	?	16µM	22µM	22µM	-	19µM
Cc1ccc(S(=O)(=O)N2CCCC(CCC(=O)N3CCCCC3)C2)cc1 (centres undefined)	-	?	?	12.6µM	?	?	-	?
COc1ccc(Nc2cc3c(cn2)CN(Cc2ccncc2)CCN3)cn1	-	?	-	-	.	.	.	.
O=C(NCC1CCN(c2cc(-c3ccc(F)cc3)[nH]n2)CC1)c1ccc2nc[nH]c2c1	?	?	?	-	.	.	.	.
O=C(NCc1ccccc1Cl)c1csc(N2CCN(c3ccc(F)cc3)CC2)n1	-	?	?	11µM	22µM	22µM	-	19µM
O=C(Nc1ccccc1)N1CCN(C(=O)c2nc3cccnc3n(C3CCCC3)c2=O)CC1	.	-	?	.	.	.	.	.
COc1cc(-c2cc(C)c3c(OC)ccc(OC)c3n2)cc2c1OCCNC2	-	?	20µM	?	?	?	-	-
CCOc1ccc(C(=O)N2CCCC3(C2)NC(=O)N(Cc2cccc(Cl)c2)C3=O)cc1 (centres undefined)	-	?	-	-	.	.	.	.
c1cncc(-c2cc(-c3cccc4cc[nH]c34)cn3cncc23)c1	-	?	?	-	.	.	.	.
COc1ccc(C2Cn3nnc(C(=O)N4CCN(C(=O)Cc5cccc(F)c5)CC4)c3CO2)cc1 (centres undefined)	-	?	-	?	21.7µM	24.3µM	-	19.3µM
CCc1[nH]c2c(CNC(=O)CC3C(=O)NCCN3C(C)C)cc(C)cc2c1C (centres undefined)	-	-	-	-	.	.	.	.
O=C(O)Cn1ccc2cc(OCCc3cccc(-c4cncnc4)c3)cnc21	-	-	?	-	.	.	.	.
SMILES	FLuc inh	HEK cytotox	3T3 cytotox	hNpr1 antagonist	Npr1 antag conf	NPR2 antag	FLuc counter	GloSensor cGMP
COc1ccc(C2Cn3nnc(C(=O)N4CCN(C(=O)Cc5ccccc5Cl)CC4)c3CO2)cc1 (centres undefined)	-	?	-	?	12µM	15µM	-	11µM
COc1ccc(C(=O)N2CCC(Cc3nc(-c4ccccc4)no3)CC2)cc1F	-	?	?	3.2µM	3.1µM	3.1µM	-	3.1µM
COCCNC(=O)C1COC2(CCN(C(=O)c3ccccc3C)CC2)N1C(=O)c1cccc(OC)c1 (centres undefined)	-	-	-	-	.	.	.	.
Cc1nn(C)c(C)c1CCC(=O)N1CCC(Cc2noc(-c3ccc(F)cc3)n2)C1 (centres undefined)	-	?	?	15.8µM	27.3µM	?	-	34.3µM
O=c1[nH]c(C2CCCN(Cc3ccc(-c4cccs4)cc3)C2)nc2ccc(F)cc12 (centres undefined)	-	39.8µM	?	15.8µM	24.3µM	27.3µM	-	30.6µM
O=C(c1ccc(Cl)cc1)N1CCN(c2cc(-c3ccc(Cl)cc3)[nH]n2)CC1	-	40µM	32µM	11µM	22µM	22µM	-	22µM
O=c1c(NS(=O)(=O)c2cccc(F)c2)ccc2n1C[C@H]1C[C@@H]2CN(S(=O)(=O)c2ccccc2)C1	-	-	?	-	.	.	.	.
COCc1cc(C[C@@H]2C[C@H](NCc3cccnc3)C2(C)C)no1	-	-	-	-	.	.	.	.
COc1ccc(-c2nc(-c3ccccc3)nc3c2CN(C(=O)C2CC2)CC3)cc1	-	?	?	-	.	.	.	.
CC1=C[C@@H](CN2CCOCC2)[C@H](C(C)C)C[C@H]1Cc1nnc(-c2ccncc2)o1	-	?	?	?	?	-	-	-
O=C(Nc1ccc(F)cc1)C1CCc2nc(N3CCN(C(=O)C4CCC4)CC3)sc2C1 (centres undefined)	-	10µM	?	3.5µM	7.7µM	11µM	-	9.7µM
O=C(NCc1ccc(Cl)cc1)C1CCN(c2cc(C(F)(F)F)ncn2)CC1	-	?	?	11µM	19µM	19µM	-	15µM
COc1ccccc1-n1c(=O)c(C(=O)N2CCN(C(=O)NC3CCCC3)CC2)nc2cccnc21	.	-	-	.	.	.	.	.
Cc1nn2c(c1-c1ccccc1Oc1ccccc1)N(Cc1ccc(C(=O)O)cc1)CCC2	-	45µM	25µM	2.8µM	?	?	-	?
COc1ccc(C(=O)N2CCC(Cc3nc(-c4ccccc4)no3)CC2)cc1OC	-	?	?	2.8µM	5.4µM	6.9µM	-	5.4µM
CCOc1cccc(CN2CC(Oc3ccccc3C(=O)NC3CC3)C2)c1	-	?	?	-	.	.	.	.
COc1ccc(CNC(=O)c2cc3n(n2)CC(c2ccc(Cl)cc2)OC3)c(OC)c1 (centres undefined)	-	?	?	-	.	.	.	.

Screening results as filed in PubChem BioAssay.
